Bioassay records as filed in PubChem BioAssay.
dFosB act: activators of mouse delta FosB homodimer; P13346; purified delta FosB, TAMRA-CDK5 oligo fluorescence polarization; percent of positive-control signal above neutral wells; activation, % at 25 µM; 340,000 tested, 0.99% active;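 active = mean activation above about 17%, with every replicate also reaching it, limit read from the data, passing the limit was not always enough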
SMARCA2 activ: SMARCA2 function activation, primary screen; MG213 cells, MMTV-luciferase reporter, dexamethasone, overnight; activation, % at 9.1 µM; 370,000 tested, 1% active; AID 652017; in the data active = activation above about 7.8%
Rtt109 HAT inh: C. albicans Rtt109 histone acetyltransferase inhibition; 330,000 tested, 0.16% active; AID 540336; inhibition, % at 34.9 µM; purified Rtt109/Vps75, ThioGlo CoA-SH fluorescence, 4 h;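 active = inhibition of at least 50% in every replicate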
DYRK1A inh: Dyrk1A (rat) kinase inhibition. Q63470. ADP-Glo luminescence, NFATc1 peptide. inhibition, % at 12.5 µM. 310,000 tested, 0.43% active; in the data active = inhibition above about 50%
esBAF inh: SWI/SNF esBAF complex inhibition | mouse ES cells, Bmi1-luciferase knock-in reporter, 24 h; 100% = twice the neutral-well signal | reporter increase, % at 12.5 µM | 350,000 tested, 2% active; in the data active = activation above about 40%;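 note: a rise in the Bmi1 reporter signal indicates esBAF inhibition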
CDK5 inh: inhibitors of human CDK5/p35 kinase; AID 488839; Q00535+Q15078; 330,000 tested, 0.01% active; Recombinant CDK5/p35, ADP-Glo luminescence, 60 min; inhibition, % at 10 µM;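 active = highest replicate inhibition of at least 50% and at least 75% of replicates reaching 50%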
Target sequence (Q00535 whole entry, looked up): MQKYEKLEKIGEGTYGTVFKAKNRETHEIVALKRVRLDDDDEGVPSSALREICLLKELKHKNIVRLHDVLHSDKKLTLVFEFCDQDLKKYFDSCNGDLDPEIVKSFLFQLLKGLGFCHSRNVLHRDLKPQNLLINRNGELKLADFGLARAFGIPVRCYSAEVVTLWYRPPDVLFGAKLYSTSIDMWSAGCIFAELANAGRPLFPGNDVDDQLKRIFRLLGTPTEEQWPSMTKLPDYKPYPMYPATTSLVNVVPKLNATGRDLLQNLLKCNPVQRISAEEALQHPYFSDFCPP
Target sequence (Q15078 whole entry, looked up): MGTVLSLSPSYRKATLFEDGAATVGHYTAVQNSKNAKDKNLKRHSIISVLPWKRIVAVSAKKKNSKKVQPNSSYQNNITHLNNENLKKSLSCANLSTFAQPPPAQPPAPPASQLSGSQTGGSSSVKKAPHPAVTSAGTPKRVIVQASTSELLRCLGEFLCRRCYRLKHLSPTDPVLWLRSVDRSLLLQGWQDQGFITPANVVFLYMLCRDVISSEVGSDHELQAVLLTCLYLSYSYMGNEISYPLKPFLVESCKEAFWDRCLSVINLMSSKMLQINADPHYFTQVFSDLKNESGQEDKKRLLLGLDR
Of the large screens only hits and unclear results are named; the others gave an inactive call. Sampled rows, rich in hits. Any-hit rate of the full collection: about 3.2%.

c1ccc(-c2csc(N3CCN(c4ccccn4)CC3)n2)cc1	esBAF inh 61.0
C[C@H]1CN([C@@H](C)CO)C(=O)c2cc(NS(C)(=O)=O)ccc2O[C@H]1CN(C)CC1CC1	none (no result: dFosB act, SMARCA2 activ, Rtt109 HAT inh, DYRK1A inh, CDK5 inh)
O=C(COC(=O)c1ccc(NS(=O)(=O)c2cccs2)cc1)Nc1nc2c(F)c(F)c(F)cc2s1	dFosB act 37 (no result: SMARCA2 activ, esBAF inh)
COc1cc(N2Cc3ccccc3C2)ccc1C=O	esBAF inh 51 (no result: DYRK1A inh)
Cc1cc(-c2ccco2)n(-c2ccccc2)n1	none (no result: esBAF inh)
Fc1cccc(Cn2ccc(-c3ccc4c(c3)OCO4)n2)c1	esBAF inh 64.0
O=C(NCc1ccccn1)C(=O)NCC(c1ccco1)N1CCN(c2ccc(F)cc2)CC1 (stereo unspecified)	none (no result: esBAF inh)
Cc1cc(C)n(-c2nc(-c3cccc(Cl)c3)cs2)n1	esBAF inh 49
C[C@H](CO)N1C[C@H](C)[C@H](CN(C)C(=O)CCCN(C)C)OCCCC[C@H](C)Oc2ccc(NC(=O)CCC(F)(F)F)cc2C1=O	none (no result: dFosB act, SMARCA2 activ, Rtt109 HAT inh, DYRK1A inh, CDK5 inh)
CO[C@@H]1CN(C)C(=O)c2ccc(NC(=O)c3nc4ccccc4s3)cc2OC[C@@H](C)N(Cc2cccnc2)C[C@H]1C	esBAF inh 46 (no result: dFosB act, SMARCA2 activ, Rtt109 HAT inh, DYRK1A inh, CDK5 inh)
CO[C@H]1CN(C)C(=O)c2cc(NS(C)(=O)=O)ccc2OC[C@@H](C)N(CC2CCCCC2)C[C@H]1C	none (no result: dFosB act, SMARCA2 activ, Rtt109 HAT inh, DYRK1A inh, CDK5 inh)
CCC(=O)N1[C@@H]2CN(C(=O)c3cccc(OC)c3)c3ccccc3[C@@H]2[C@@H]1CO	none (no result: dFosB act, SMARCA2 activ, Rtt109 HAT inh, DYRK1A inh, CDK5 inh)
COc1ccc(OCC(=O)Nc2cccc(-c3nc4ccccc4o3)c2)cc1	esBAF inh 51
C[C@@H]1CN([C@@H](C)CO)C(=O)Cc2cc(NS(=O)(=O)c3ccccc3)ccc2O[C@H]1CN(C)C	none (no result: dFosB act, SMARCA2 activ, Rtt109 HAT inh, DYRK1A inh, CDK5 inh)
O=C(C[C@@H]1CC[C@H](NS(=O)(=O)c2ccc(F)cc2)[C@H](CO)O1)NC1CCC1	none (no result: dFosB act, SMARCA2 activ, Rtt109 HAT inh, DYRK1A inh, CDK5 inh)
Cc1cc2ccccn2c1C(=O)c1ccc(Cl)cc1	none
C[C@@H]1CCCCO[C@H](CN(C)S(=O)(=O)c2cn(C)cn2)[C@@H](C)CN([C@@H](C)CO)C(=O)c2cc(NC(=O)Nc3ccc(C(F)(F)F)cc3)ccc2O1	none (no result: dFosB act, SMARCA2 activ, Rtt109 HAT inh, DYRK1A inh, CDK5 inh)
CN(C)CCCNC(=O)C[C@@H]1C=C[C@H](NS(=O)(=O)c2ccc(F)cc2)[C@H](CO)O1	none (no result: dFosB act, SMARCA2 activ, Rtt109 HAT inh, DYRK1A inh, CDK5 inh)
CCCN1[C@@H]2Cn3c(ccc(-c4ccncc4)c3=O)[C@H]1[C@@H](C(=O)NCCc1cn(C)cn1)[C@@H]2CO	none (no result: dFosB act, SMARCA2 activ, Rtt109 HAT inh, DYRK1A inh, CDK5 inh)
c1ccc2c(-c3nc4ccccc4[nH]3)cccc2c1	none (no result: dFosB act, Rtt109 HAT inh, DYRK1A inh, esBAF inh, CDK5 inh)
CCCc1ccc(-c2cc(NC(=O)CSc3n[nH]c(N)n3)n(-c3ccccc3)n2)cc1	esBAF inh 64.5
C[C@@H]1CN([C@@H](C)CO)C(=O)c2cc(C3=CCCC3)cnc2O[C@@H]1CN(C)S(C)(=O)=O	none (no result: dFosB act, SMARCA2 activ, Rtt109 HAT inh, DYRK1A inh, CDK5 inh)
Cc1cccn2c(NC(=O)c3cccs3)c(-c3ccccc3)nc12	SMARCA2 activ 7.9 (no result: esBAF inh)
Cc1cc(NC(=O)CSc2nc3sc4c(c3c(=O)n2C)CCCC4)no1	none
COc1ccc(-c2cnc3c(c2)C(=O)N([C@H](C)CO)C[C@@H](C)[C@@H](CN(C)C(=O)CN(C)C)O3)cc1	none (no result: dFosB act, SMARCA2 activ, Rtt109 HAT inh, DYRK1A inh, CDK5 inh)
Cc1occc1C(=O)N/N=C/C(Br)=C\c1ccccc1	none (no result: esBAF inh)
O=C(Cc1ccc(Cl)cc1)N1CCc2ccccc2C1	esBAF inh 46.3
COc1ccc2c(c1)C1=NN(/C(C)=C\C(C)=O)C(c3ccccc3)C1CC2 (stereo unspecified)	esBAF inh 48 (no result: Rtt109 HAT inh)
CO[C@@H]1CN(C)C(=O)c2cc(NC(=O)NC(C)C)ccc2OC[C@H](C)NC[C@@H]1C	none (no result: dFosB act, SMARCA2 activ, Rtt109 HAT inh, DYRK1A inh, CDK5 inh)
NC(=O)Cn1c(O)c(N=NC(=O)CNC(=O)/C=C/c2ccccc2)c2ccccc21	dFosB act 18
COc1ccc(Cc2c(-c3ccccc3)nc3ccc(Br)cn23)c(C)c1	esBAF inh 61.1 (no result: dFosB act, Rtt109 HAT inh, DYRK1A inh, CDK5 inh)
Cc1ccccc1Cn1nnc(-c2ccc3c(c2)OCO3)n1	esBAF inh 50.6
O=C(OCc1nc2ccccc2s1)c1cnccn1	esBAF inh 54.8
CS(=O)(=O)Nc1ccc2c(c1)[C@@H]1C[C@H](CC(=O)NCc3ccc(Oc4ccccc4)cc3)O[C@@H](CO)[C@@H]1O2	none (no result: dFosB act, SMARCA2 activ, Rtt109 HAT inh, DYRK1A inh, CDK5 inh)
CO[C@@H]1CN(C)C(=O)c2ccc(NC(C)=O)cc2OC[C@@H](C)N(C(=O)CN2CCOCC2)C[C@H]1C	none (no result: dFosB act, SMARCA2 activ, Rtt109 HAT inh, DYRK1A inh, CDK5 inh)
O=C(NC1CCCCC1)c1cc(-c2ccccc2O)on1	esBAF inh 83
NC(=NCc1ccco1)NC(=O)c1ccc(Cl)cc1	esBAF inh 49
Cc1ccc2c(COC(=O)c3ccc(C)c(C)c3)cc(=O)oc2c1	esBAF inh 45.6
Cc1nc2ccc(S(=O)(=O)Nc3cc(-c4nc5cccnc5s4)ccc3C)cc2s1	esBAF inh 61.0
Cc1cccnc1Nc1nc(-c2ccc(F)cc2)cs1	esBAF inh inconclusive
CCOC(=O)c1c(C)oc2c(CC(=O)c3ccccc3)c(Cl)c(O)c(O)c12	Rtt109 HAT inh 58 (no result: esBAF inh)
